{
  "source": "PubChem BioAssay (NCATS)",
  "note": "Inconclusive results are not listed. Activity calls are given as the source filed them. Calls come from the whole dose curve; as a rule, active = well fitted inhibition curve with a large enough effect; inconclusive = small, poorly fitted or top-dose-only effect; inactive = no such curve, though single readings can be large or run the other way. % is set by controls: 0 for no effect and ±100 for the full control effect; potency is the fitted concentration of half-maximal effect.",
  "data": [
    {"target": "Cytochrome P450 2C9 (Homo sapiens) (UniProt P11712)", "sequence (P11712 whole entry, looked up)": "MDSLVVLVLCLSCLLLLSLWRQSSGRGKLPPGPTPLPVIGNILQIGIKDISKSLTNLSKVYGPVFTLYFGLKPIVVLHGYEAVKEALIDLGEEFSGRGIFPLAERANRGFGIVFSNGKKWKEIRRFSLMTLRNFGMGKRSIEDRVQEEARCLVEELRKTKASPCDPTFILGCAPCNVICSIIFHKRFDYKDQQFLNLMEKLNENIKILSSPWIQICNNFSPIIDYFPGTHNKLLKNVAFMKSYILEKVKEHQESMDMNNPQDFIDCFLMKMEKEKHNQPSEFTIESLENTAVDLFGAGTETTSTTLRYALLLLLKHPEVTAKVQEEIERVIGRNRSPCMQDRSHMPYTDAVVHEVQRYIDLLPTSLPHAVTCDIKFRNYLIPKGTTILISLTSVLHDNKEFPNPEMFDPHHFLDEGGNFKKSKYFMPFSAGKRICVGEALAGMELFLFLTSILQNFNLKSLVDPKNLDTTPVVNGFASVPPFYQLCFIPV", "test": "qHTS Assay for Inhibitors and Substrates of Cytochrome P450 2C9 (AID 883); note: nearly all actives have a fitted effect of over 60% in size", "settings": "recombinant CYP2C9, luciferin-H luminescence, 60 min; series mostly up to 11.4 µM; activity change, negative = inhibition: at the top concentration", "method": "NIH Molecular Libraries Screening Centers Network [MLSCN] NIH Chemical Genomics Center [NCGC] MLSCN Grant: None NCGC Assay Overview: The P450 gene superfamily is involved in the metabolism and clearance of xenobiotics. This assay used human CYP2C9 to measure the hydroxylation of deoxyluciferin (Luciferin-H; P450 Glo-Buffer) to luciferin. The luciferin is then measured by luminescence after the addition of a luciferase detection reagent. Luciferin-H concentration in the assay was equal to its Michaelis constant KM for CYP2C9. Inhibitors and some substrates limit the production of luciferin, and decrease measured luminescence.\nNCGC Assay Protocol Summary: Two uL of enzyme and substrate mix (final concentrations: 10nM CYP2C9, 100uM Luciferin-H, 25mM KPO4) were dispensed into a white, solid bottom 1536-well microtiter plate. 23nL of compound was transferred by a pin tool. The plate was incubated at 37C for 10 min. Two uL of an NADPH regeneration solution (Promega supplied reagent) was dispensed and the reaction was allowed to continue for 60 min at 37C. Then the reaction was stopped by reconstituted P450 Glo-Buffer. After another 20 min of incubation the plate was read on the ViewLux (Perkin Elmer) at 60 sec exposure and 2x2 binning. This protocol was carried out with Promega-Glo reagents and further information can be found at http://www.promega.com/tbs/tb325/tb325.pdf. Data were normalized to the to AC100 inhibition (57uM sulphaphenazole). Keywords: P450, CYP2C9, Luciferase, MLSMR, MLSCN, NIH Roadmap, qHTS, NCGC", "values": [
      {"smiles": "CC[C@@H]1CN2CCc3cc(OC)c(OC)cc3[C@H]2C[C@@H]1C[C@H]1NCCc2cc(OC)c(OC)cc21", "activity change, negative = inhibition": "10.2% [at 57.1 µM] (inactive)"},
      {"smiles": "COc1ccc2cc1Oc1ccc(cc1)C[C@H]1c3cc(c(OC)cc3CCN1C)Oc1c(OC)c(OC)cc3c1[C@@H](C2)N(C)CC3", "Potency": "inactive"},
      {"smiles": "Nc1ccn([C@H]2CC[C@H](CO)O2)c(=O)n1", "activity change, negative = inhibition": "3% [at 57.1 µM] (inactive)"},
      {"smiles": "COc1cccc2[nH]c(-c3ccccn3)nc12", "activity change, negative = inhibition": "-15.7% (inactive)"},
      {"smiles": "Cc1ccc(S(=O)(=O)Nc2ccccc2C=O)cc1", "activity change, negative = inhibition": "103% (inactive)"},
      {"smiles": "O=S(=O)(O)c1cc(O)c2c(N=Cc3ccccc3O)cc(S(=O)(=O)O)cc2c1", "Potency": "3.16 µM (active)"},
      {"smiles": "c1ccc(CSCCc2ccncc2)cc1", "Potency": "0.316 µM (active)"},
      {"smiles": "C[C@H]1[C@H](O)[C@@H](C)C=CC=CC=CC=CC=CC=CC=C[C@H](O[C@@H]2O[C@@H](C)[C@H](O)[C@@H](N)[C@@H]2O)C[C@@H]2O[C@](O)(C[C@@H](O)C[C@@H](O)[C@@H](O)CC[C@@H](O)C[C@@H](O)CC(=O)O[C@H]1C)C[C@H](O)[C@H]2C(=O)O", "activity change, negative = inhibition": "7.32% (inactive)"},
      {"smiles": "Nc1cccc2nsnc12", "activity change, negative = inhibition": "-13.9% (inactive)"},
      {"smiles": "C/C(C[n+]1ccccc1)=N\\N=C(N)N", "activity change, negative = inhibition": "34% (inactive)"},
      {"smiles": "Oc1c(Br)cc(CN(Cc2cc(Br)c(O)c(Br)c2)C2CCCCC2)cc1Br", "Potency": "2.51 µM (active)"},
      {"smiles": "O=C1c2ccccc2C(=O)c2c1ccc(C(=O)O)c2-c1ccc2ccccc2c1", "Potency": "1.58 µM (active)"},
      {"smiles": "O=C(O)c1cc(C(=O)C(=O)c2cc(C(=O)O)c(O)c3ccccc23)c2ccccc2c1O", "Potency": "0.316 µM (active)"},
      {"smiles": "O=C(O)CSC1=NCCN1", "activity change, negative = inhibition": "7.18% (inactive)"},
      {"smiles": "CC(C)CO[C@H](c1ccc2c(c1)OCO2)[C@H](C)Br", "Potency": "2 µM (active)"},
      {"smiles": "FC(F)(F)c1cccc(-c2nc3nc(Cl)c(Cl)nc3[nH]2)c1", "Potency": "3.98 µM (active)"},
      {"smiles": "c1ccc2cc(NCNc3ccc4ccccc4c3)ccc2c1", "Potency": "3.98 µM (active)"},
      {"smiles": "C[C@@]12CCC(=O)C=C1CC[C@H]1[C@H]3CC[C@](O)(C(=O)CO)[C@]3(C)CC[C@@H]12", "activity change, negative = inhibition": "27.8% [at 57.1 µM] (inactive)"},
      {"smiles": "COc1ccc([C@@H](Nc2ccccn2)c2cc(C(C)(C)C)cc(C(C)(C)C)c2O)cc1", "Potency": "2.51 µM (active)"},
      {"smiles": "O=C1c2cccc([N+](=O)[O-])c2C(=O)N1c1ncn[nH]1", "activity change, negative = inhibition": "34.4% (inactive)"},
      {"smiles": "O=c1[nH]c(=O)n([C@H]2C[C@H](O)[C@H](CO)O2)cc1Br", "activity change, negative = inhibition": "-9.23% [at 57.1 µM] (inactive)"},
      {"smiles": "O=C1/C(=C/c2ccccc2)[C@@H](NC2CCCCC2)c2ccccc21", "Potency": "3.98 µM (active)"},
      {"smiles": "COc1ccc2c(Cc3c4ccccc4cc4ccccc34)cncc2c1O", "activity change, negative = inhibition": "-51.7% (inactive)"},
      {"smiles": "CC#C[C@@]1(O)CC[C@@H]2[C@@H]3CCC4=CC(=O)CCC4=C3[C@@H](c3ccc(N(C)C)cc3)C[C@]21C", "Potency": "7.94 µM (active)"},
      {"smiles": "Nc1ccc(N(S(=O)(=O)c2ccccc2)S(=O)(=O)c2ccccc2)c(Cl)c1", "Potency": "3.16 µM (active)"},
      {"smiles": "CN(C)CCNCCN", "activity change, negative = inhibition": "42.8% (inactive)"},
      {"smiles": "O=c1c(-c2cccs2)nc2cnc(Oc3ccccc3)nc2n1C1CC1", "Potency": "3.16 µM (active)"},
      {"smiles": "COc1cccc2c1C(=O)c1c(O)c3c(c(O)c1C2=O)C[C@](O)(C(=O)CO)C[C@@H]3O[C@H]1C[C@H](N)[C@@H](O)[C@H](C)O1", "activity change, negative = inhibition": "8.25% (inactive)"},
      {"smiles": "Cc1cc(N2CCOCC2)nc2ccc(Cc3ccc4nc(N5CCOCC5)cc(C)c4c3)cc12", "Potency": "3.98 µM (active)"},
      {"smiles": "O=C(O)C(=Cc1ccc(-c2ccccc2)cc1)C(=O)O", "activity change, negative = inhibition": "7.82% (inactive)"},
      {"smiles": "N[C@@H](C(=O)O)[C@@H]1C[C@H]1C(=O)O", "activity change, negative = inhibition": "31.2% [at 57.1 µM] (inactive)"},
      {"smiles": "O=[N+]([O-])c1ccc(S(=O)(=O)Cc2ccccc2)c2nonc12", "Potency": "0.316 µM (active)"},
      {"smiles": "Cc1c2cnccc2c(C)c2c1c1ccccc1n2CCOC(=O)c1ccccc1", "Potency": "3.16 µM (active)"},
      {"smiles": "CCNC(=O)[C@@H]1O[C@@H](n2cnc3c(NCc4ccccc4)ncnc32)[C@@H](O)[C@H]1O", "activity change, negative = inhibition": "8.72% [at 57.1 µM] (inactive)"},
      {"smiles": "O=C1c2ccccc2C(=O)c2c1ccc(N1C(=O)c3ccccc3C1=O)c2-c1c(N2C(=O)c3ccccc3C2=O)ccc2c1C(=O)c1ccccc1C2=O", "activity change, negative = inhibition": "-1.95% (inactive)"},
      {"smiles": "O=C(O)c1cccc(CN2CCCCC2)c1", "activity change, negative = inhibition": "35.8% (inactive)"},
      {"smiles": "CSc1nc(N)c2ncn([C@@H]3O[C@@H](COP(=O)(O)OP(=O)(O)OP(=O)(O)O)[C@@H](O)[C@H]3O)c2n1", "activity change, negative = inhibition": "17.1% [at 57.1 µM] (inactive)"},
      {"smiles": "O=S1(=O)CCN(c2ccccc2CC(c2c[nH]c3ccccc23)c2c[nH]c3ccccc23)CC1", "Potency": "3.16 µM (active)"},
      {"smiles": "COc1ccc([C@@H](C)c2cc3c(cc2O)OCO3)cc1", "Potency": "1.58 µM (active)"},
      {"smiles": "N=C(N)SCCN1CCCCC1", "activity change, negative = inhibition": "9.54% (inactive)"}
    ]}
  ]
}
